SMILES strings stand for the structures. The campaign covered roughly 69,000 compounds. About 8,600 (12%) showed an effect of 50% or more. Many of the other results were omitted from the sample, so strong results are more common in it than they were.

This experiment has as its system Plasmodium berghei. In words: Screen against P. berghei liver stage (PbLuc), transformed with Luciferase, at 10uM. Type of experiment: functional, HepG2. The note with it: tested at 10 uM.
Consider `Cc1nc(C(=O)N2CCN(S(C)(=O)=O)[C@@H]3CS(=O)(=O)C[C@@H]32)cs1`, for which the INHIBITION is 39.8%.

For `CCc1noc(CCCC(=O)Nc2cc(C(F)(F)F)c[nH]c2=O)n1`, the INHIBITION is on record as 29.8%.

Turning to `CC(=O)NCc1cc2n(n1)CCN(Cc1ccccc1OC(F)(F)F)C2`, the INHIBITION is on record as 53.8%.

As to `CC(c1nccs1)N(C)S(=O)(=O)NCc1ccccc1` (stereo not drawn), the INHIBITION is listed as -1.6%.

On to `NC(=O)COc1ccc(CNCc2ccc(Cl)c(F)c2)cc1`, for which the INHIBITION amounted to 0.426%.

For the compound `Cc1cccc(CC(=O)NC2CCN(C(=O)NC(C)(C)C)CC2)c1`, the INHIBITION was -38.4%.

`CCN(C(=O)CS(=O)(=O)c1cc(OC)c(OC)cc1C)C1CC1`: the INHIBITION stood at 33.7%.

On to `CS(=O)(=O)N1C[C@@H](NC(=O)c2ccno2)[C@@H]2OCCC[C@@H]21`, for which the INHIBITION came out at 36.7%.

With `Cc1cnn(CC2CCCN2CCCS(=O)(=O)N(C)C)c1` (stereo not drawn), the INHIBITION amounted to 2.97%.

Regarding `COc1ccc(-c2ccc(C3CNCCO3)nc2)cc1` (stereo not drawn), the INHIBITION is given as 91.6%.

As to `CC(C)C(=O)N1CCCC2(CCCN2CC2CCCC2)C1` (stereo not drawn), the INHIBITION worked out at -26.5%.

In the case of `CCn1cc(S(=O)(=O)N2CCC(C)CC2)c(C)n1`, the INHIBITION amounted to 4.35%.

Consider `Cc1cc(C)n(C2CCCN(C(=O)c3ccc4c(c3)COC4)C2)n1` (stereo not drawn), for which the INHIBITION was determined as 15.815%.

In the case of `O=C(NC1CCN(C2CC2)CC1)c1cn(-c2ccc(Cl)cc2)nn1`, the INHIBITION stood at -6.51%.

For the compound `CCOc1ccccc1CN1CCc2nc3ccsc3c(=O)n2CC1`, the INHIBITION was found to be 49.6%.

For `CO[C@H]1CCN(S(=O)(=O)c2cn(C)cn2)[C@H]1Cc1cnn(C)c1`, the INHIBITION is 10.8%.

As to `Cc1nn(C)cc1S(=O)(=O)NC1(CN2CCOCC2)CCCCC1`, the INHIBITION is given as 28%.

Regarding `COc1cccc(CCC2CCCN(Cc3ncc[nH]3)C2)c1` (stereo not drawn), the INHIBITION is on record as 65.7%.

`c1ncc(-c2ccc(C3CNCCO3)nc2)cn1` (stereo not drawn): the INHIBITION is reported as 24.8%.

For the compound `Cc1cc(C)nc(N2CCCC(C)(c3[nH]ncc3C(=O)N(C)C)C2)n1` (stereo not drawn), the INHIBITION was 53.1%.

Turning to `COCCC1(CNC(=O)Nc2ccc(-n3ccnn3)cc2)CCC1`, the INHIBITION was found to be -12.2%.

`CCN1C(=O)CCCC12CCCN(C(=O)c1sccc1C)C2` (stereo not drawn): the INHIBITION was -17.1%.

For `Cc1cc(C(F)(F)F)nc(CNC(=O)CCC2CCCN(C)C2)n1` (stereo not drawn), the INHIBITION is given as 29.4%.

On to `CC(=O)NCC1CCN(C(=O)NCCc2ccc(Cl)s2)CC1`, for which the INHIBITION was found to be 13.3%.

Consider `Fc1cnc(NCC2Cn3nnc(-c4ccccc4)c3CO2)nc1` (stereo not drawn), for which the INHIBITION is given as 50.9%.

With `O=C(Nc1ccc(F)cc1)N1C[C@@H]2C[C@H](C(=O)N3CCOCC3)[C@H](C1)O2`, the INHIBITION stood at 1.58%.

For `Cc1ccc(-n2ncc3c2CCCC3N)cc1C` (stereo not drawn), the INHIBITION was 33.7%.

Take `COCC(=O)N1CCc2nc(C)nc(NC(C)C)c2CC1`: the INHIBITION is on record as 35.8%.

As to `O=C1CCCCN1CCc1nc(-c2cccnn2)no1`, the INHIBITION worked out at 52.9%.

With `CN(C)Cc1cnc2n1CCN(C(=O)C1CC=CC1)CC2`, the INHIBITION turned out to be 36.9%.

Take `CCN(CC)C(=O)Cn1cc(C(=O)NCCc2nc(C)c(C)s2)nn1`: the INHIBITION was 39%.

With `CC(C)(C)Oc1ccncc1NCc1cscn1`, the INHIBITION was 70.3%.

Take `NC(=O)c1cc(C2CCCN(C(=O)CCc3cccs3)C2)n[nH]1` (stereo not drawn): the INHIBITION came out at 17.5%.

Take `Cc1cc(NC2CCc3ncnn3C2)n2ncnc2n1` (stereo not drawn): the INHIBITION is on record as 57.7%.

On to `CCn1cc(-c2cc(C(F)F)nc3sc(C(N)=O)c(N)c23)c(C)n1`, for which the INHIBITION amounted to -35.4%.

For the compound `CC(C)c1nc(-c2cc(C(=O)N3CCN(C)CC3)c3ccccn23)cs1`, the INHIBITION was 10.5%.

With `COCC1c2c(cnn2CC2CC2)CCN1Cc1cccs1` (stereo not drawn), the INHIBITION was determined as -0.912%.

Turning to `Cn1cc(C2CCCN2C(=O)Cc2coc(-c3ccccc3)n2)cn1` (stereo not drawn), the INHIBITION is 13.9%.

Take `CC(NC(=O)Cn1ccc(=O)n(C)c1=O)c1ccccc1F` (stereo not drawn): the INHIBITION was determined as -27.8%.

`Cc1cc(NCCOCCS(C)(=O)=O)nc2ccccc12`: the INHIBITION came to 46.6%.

In the case of `COc1ccc(CN2C[C@@H]3OCCN(C)[C@@H]3C2)cc1`, the INHIBITION was 22.9%.

For the compound `Cc1noc(C)c1C(=O)N1CCC(n2cccn2)CC1`, the INHIBITION is on record as 19.4%.

Take `Cc1cc(N2CCCC(c3nncn3C3CC3)C2)ncn1` (stereo not drawn): the INHIBITION was found to be 53.5%.

As for `COCCN1CCCC(CCCc2ccccn2)(C(N)=O)C1` (stereo not drawn), the INHIBITION is -58.7%.

On to `Cc1ccc(C(=O)N2CCCN(Cc3cccs3)CC2)c(=O)[nH]1`, for which the INHIBITION is reported as 17.68%.

In the case of `CCC(C(=O)NCC1=CCN(C)CC1)c1ccccc1` (stereo not drawn), the INHIBITION was 8.7%.

For `Cc1ccc(CC(=O)N2CCCC(c3n[nH]c4nccnc34)C2)cc1` (stereo not drawn), the INHIBITION is reported as 44.8%.

Turning to `O=C(CCN1CCN(c2ccc3nncn3n2)CC1)NC1CCCC1`, the INHIBITION was -51.5%.

As for `CCN(CC)C(=O)CCc1nc(-c2cnn3c(C)cc(C)nc23)no1`, the INHIBITION was 57.7%.

For `CCc1[nH]c2c(CNC(=O)C3CCN(C)C3)cc(C)cc2c1C` (stereo not drawn), the INHIBITION is 14.9%.

For the compound `Cc1cc(C(=O)NC2CCCOc3cc(Cl)ccc32)n(C)n1` (stereo not drawn), the INHIBITION is reported as 43.6%.

As to `Cn1cc(CN2CCc3c(COCC4CC4)cncc3C2)cn1`, the INHIBITION is on record as 7.15%.

As to `CCCC(O)CN1CCC(=O)N(CC2CC2)Cc2cc3c(cc21)OCO3` (stereo not drawn), the INHIBITION is listed as 10.9%.

The record behind these values is ChEMBL document CHEMBL4513216, “Probing the Open Global Health Chemical Diversity Library for Multistage-Active Starting Points for Next-Generation Antimalarials” (ACS Infect Dis, 2020).
